Test [1] in a line: qHTS assay to identify small molecule antagonists of the glucocorticoid receptor (GR) signaling pathway - cell viability counter screen (AID 720693). Also: nearly all actives have a fitted effect of over 55% in size. Also: potency is read from the fitted curve at half-maximal effect.
Test [2] in a line: qHTS assay for identifying genotoxic compounds that show differential cytotoxicity against isogenic chicken DT40 cell lines with known DNA damage response pathways - wild type cell line (AID 743012). Also: nearly all actives have a fitted effect of over 60% in size. Also: potency is read from the fitted curve at half-maximal effect. The method in brief: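 Luminescent ATP viability signal (CellTiter-Glo, 30 min RT) recorded after wild type DT40 cells were incubated with compounds for 40 h at 37 C/5% CO2.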
A general note: In qHTS, concentration-response curves come from the screen itself.

Test [3] can be described thus: qHTS assay for identifying genotoxic compounds that show differential cytotoxicity against isogenic chicken DT40 cell lines with known DNA damage response pathways - Rev3 mutant cell line (AID 743014). Also: nearly all actives have a fitted effect of over 55% in size. Also: potency is read from the fitted curve at half-maximal effect.
A short description of test [4]: qHTS assay for identifying genotoxic compounds that show differential cytotoxicity against isogenic chicken DT40 cell lines with known DNA damage response pathways - Rad54/Ku70 mutant cell line (AID 743015). Also: nearly all actives have a fitted effect of over 60% in size. Also: potency is read from the fitted curve at half-maximal effect.
A short description of test [5]: qHTS assay to identify small molecule antagonists of the androgen receptor (AR) signaling pathway - cell viability counter screen (AID 743033; also: nearly all actives have a fitted effect of over 45% in size; also: potency is read from the fitted curve at half-maximal effect).
Test [6] has as its target Androgen receptor (Homo sapiens) (UniProt P10275). The test can be described thus: qHTS assay to identify small molecule antagonists of the androgen receptor (AR) signaling pathway (AID 743035; active = well fitted inhibition curve with a large enough effect in the signal ratio in the repeat runs, not every such curve was filed as active; the % refers to the signal ratio; also: potency is read from the fitted curve at half-maximal effect). The gist of the method: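 Quantitative HTS of the Tox21 10K library used HEK293 AR-UAS-bla cells stimulated with R1881 alongside compound for 16 h at 37C, followed by beta-lactamase FRET detection (LiveBLAzer B/G, 2 h, RT).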

Test [7] has the same target. Description: qHTS assay to identify small molecule agonists of the androgen receptor (AR) signaling pathway (AID 743036; active = well fitted activation curve with a large enough effect in the signal ratio in the repeat runs, with a control signal flat, not every such curve was filed as active; the % refers to the signal ratio). The method in brief: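 AR-UAS-bla HEK293 cells, plated 4 h before dosing, were treated with compound for 16 h at 37C. beta-Lactamase reporter read after 2 h with LiveBLAzer B/G FRET substrate at room temperature.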
Test [8] has the same target. The test can be described thus: qHTS assay to identify small molecule agonists of the androgen receptor (AR) signaling pathway using the MDA cell line (AID 743040; also: nearly all actives have a fitted effect of over 20% in size). The gist of the method:
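Agonist activity is measured as luciferase luminescence in human MDA-kb2 cells whose MMTV reporter responds to both AR and GR. Compounds in DMSO incubate 16 h at 37C, 0% CO2, and ONE-Glo is read after 30 min.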

Test [9] in a line: qHTS assay to identify small molecule antagonists of the androgen receptor (AR) signaling pathway using the MDA cell line - cell viability counter screen (AID 743041; also: nearly all actives have a fitted effect of over 45% in size). The gist of the method:
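qHTS viability read-out; MDA-kb2 AR-luc; R1881-stimulated; 16 h exposure at 37C, 0% CO2; CellTiter-Fluor, 30 min; fluorescence intensity.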

The nature of test [10]: qHTS assay to identify small molecule antagonists of the thyroid receptor (TR) signaling pathway - cell viability counter screen (AID 743064). Also: nearly all actives have a fitted effect of over 50% in size. Also: potency is read from the fitted curve at half-maximal effect. The method in brief: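 GH3.TRE-Luc rat pituitary cells dosed after 4 hr plating, co-stimulated with T3 at 1 nM final, incubated 23.5 h at 37 C. Viability measured in the same wells by CellTiter-Fluor fluorescence after 30 min further at 37 C.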

Where “and” joins values, the source holds several entries; their conditions need not be identical. Identical values can stand only once. Records with an inconclusive call do not appear. Where a structure was tested more than once in an assay, its records may differ in their call. Calls of active or inactive are those of the source. Unless noted, calls follow the shape of the dose curve; as a rule, active = well fitted curve in the direction sought with a large enough effect in the repeat runs; inconclusive = weak or mixed curves; inactive = no such curve, though single readings can be large; an effect the other way counts as inactive or inconclusive. Starred links: 1 amine or outer side, 2 acyl side, 3 side chain; linkers in the order of their positions; H or OH if unused. Positions of bridges follow the written chain, without caps; N, C: chain ends. Non-standard residues stand in square brackets, D forms with d. Residues, ends and D or L forms follow the SMILES beside them. Chains are numbered I, II in the order given. Actinocin(9to1) = Cc1c2oc3c(C)ccc(C(=O)[*:1])c3nc-2c(C(=O)[*:2])c(N)c1=O; NMeV = CN[C@H](C(=O)O)C(C)C; Sar = CNCC(=O)O

Sequence of Androgen receptor (Homo sapiens) (P10275 whole entry, looked up): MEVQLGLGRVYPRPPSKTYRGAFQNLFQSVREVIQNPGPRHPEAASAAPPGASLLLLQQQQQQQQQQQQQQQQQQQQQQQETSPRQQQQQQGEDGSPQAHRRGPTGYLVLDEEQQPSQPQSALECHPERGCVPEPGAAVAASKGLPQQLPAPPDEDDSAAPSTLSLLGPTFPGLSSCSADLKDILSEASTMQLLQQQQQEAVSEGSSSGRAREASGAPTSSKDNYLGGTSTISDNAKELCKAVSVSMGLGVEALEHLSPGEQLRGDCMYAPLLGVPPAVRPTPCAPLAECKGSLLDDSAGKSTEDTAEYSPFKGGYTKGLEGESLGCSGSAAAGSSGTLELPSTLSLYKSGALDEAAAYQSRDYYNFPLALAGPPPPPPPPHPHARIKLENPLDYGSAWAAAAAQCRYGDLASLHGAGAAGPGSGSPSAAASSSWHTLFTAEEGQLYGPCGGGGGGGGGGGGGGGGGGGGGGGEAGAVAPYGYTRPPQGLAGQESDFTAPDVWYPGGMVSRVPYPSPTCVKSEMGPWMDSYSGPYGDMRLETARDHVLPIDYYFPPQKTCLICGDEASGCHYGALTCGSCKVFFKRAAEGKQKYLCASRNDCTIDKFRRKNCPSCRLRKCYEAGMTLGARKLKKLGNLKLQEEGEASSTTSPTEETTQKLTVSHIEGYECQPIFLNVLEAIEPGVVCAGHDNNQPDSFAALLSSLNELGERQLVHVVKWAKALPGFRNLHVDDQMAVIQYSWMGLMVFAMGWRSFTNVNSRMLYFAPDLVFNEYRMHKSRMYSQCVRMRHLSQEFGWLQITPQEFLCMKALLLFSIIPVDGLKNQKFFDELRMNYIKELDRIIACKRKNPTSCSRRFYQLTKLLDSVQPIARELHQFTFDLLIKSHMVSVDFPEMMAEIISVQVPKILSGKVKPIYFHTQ

Turning to `COC(=O)c1cccc(C(=O)OC)c1`, the Potency entry in [1], in test [2], in test [3], in [4], in test [5] and in test [6] was “inactive” throughout. Besides, the Potency result in test [7], in [9] and in test [10] was “inactive” each time. Moreover, in [8], the compound was called inactive.
As for `CC(C)CCOCc1ccccc1`, the Potency entry in test [1], in [2], in [3], in test [4], in [5] and in test [6] was “inactive” throughout. For the same compound, the Potency entry in test [7] and in [10] was “inactive” throughout. Also, the compound was called inactive in test [8].
On to `O=C1OC2(c3ccc(O)cc3Oc3cc(O)ccc32)c2ccccc21`, for which the Potency result in test [1], in test [2], in [3], in test [4] and in test [5] was “inactive” each time.
On to `COC(c1ccccc1)(c1ccccc1)[C@H](Oc1nc(C)cc(C)n1)C(=O)O`, for which the Potency result in test [1], in test [2], in test [3], in test [4] and in [5] was “inactive” each time.
As for `COc1cc(C(=S)N2CCOCC2)ccc1O`, the Potency entry in [1], in test [2], in test [3], in test [4], in test [5] and in test [9] was “inactive” throughout. Further, in test [10], the Potency result was “inactive”. Also, the outcome in test [8] was inactive.
On to `CC(=O)CC(=O)Nc1ccc2[nH]c(=O)[nH]c2c1`, for which the Potency result in test [1], in test [2], in test [3], in [4], in test [5] and in test [9] was “inactive” in each case.
Turning to `CCN(CC)c1ccc2c(C)cc(=O)oc2c1`, the Potency result in test [1] and in test [5] was “inactive” throughout. Besides, the Potency is 30.9 µM (active) and inactive in test [2]; 69.1 µM (active) in test [3]; 61.6 µM (active) in test [4].
With `CCOc1ccc2c(c1)C(C)=CC(C)(C)N2`, the Potency result in test [1], in test [5], in test [6], in test [9] and in [10] was “inactive” each time. For the same compound, the Potency in test [2] is 13.3 µM (active) and 13.7 µM (active); in test [3], 26.6 µM (active) and 27.2 µM (active) and 17.2 µM (active); in [4] it was 21.1 µM (active) and 54.2 µM (active) and 15.4 µM (active). Also, the call in [8] was inactive.
For `CCOc1ccccc1C(N)=O`, the Potency entry in test [1], in test [2], in test [3], in test [4], in test [5] and in test [6] was “inactive” in each case. Also, the Potency entry in test [7], in [9] and in [10] was “inactive” throughout. Also, the outcome in test [8] was inactive.
For `CCCCCCCCCCCCc1ccccc1O`, the Potency in test [1] was 21.6 µM (active) and 21.9 µM (active); in test [2] it was 12 µM (active) and 30.6 µM (active); in test [3], 7.59 µM (active) and 24.3 µM (active); in test [4], 12 µM (active) and 27.3 µM (active); in test [5] it was 24.2 µM (active) and 38.9 µM (active); in test [6], 21.6 µM (active). In [10], the Potency was 13.7 µM (active). For the same compound, in [8], the outcome was inactive. The Potency entry in test [9] was “inactive”.
Regarding `CC(COc1ccccc1)N(CCCl)Cc1ccccc1` (stereo not drawn), the Potency result in test [1], in test [5] and in [9] was “inactive” each time. Moreover, the Potency in [2] is 21.1 µM (active) and 27.3 µM (active); in test [3], 13.3 µM (active) and 34.7 µM (active) and 5.45 µM (active); in test [4], 23.7 µM (active) and 15.4 µM (active).
Take `CN1C(=O)c2ccc([N+](=O)[O-])cc2C1=O`: the Potency result in test [1], in [2], in [3], in test [4], in test [5] and in [6] was “inactive” in each case. Besides, the Potency entry in [7], in test [9] and in [10] was “inactive” throughout. Also, the outcome in [8] was inactive.
In the case of `CCCCCCCCCCCCCC[P+](CCCC)(CCCC)CCCC`, the Potency in test [1] was 9.72 µM (active) and 4.9 µM (active); in test [2] it was 192 nM (active) and 86.3 nM (active); in test [3] it was 85.8 nM (active) and 61.1 nM (active); in test [4] it was 76.5 nM (active) and 54.5 nM (active); in [5], 866 nM (active) and 977 nM (active); in test [10], 2.16 µM (active) and 2.17 µM (active). Moreover, the result in test [8] was inactive.
Take `Cc1c2oc3c(C)ccc(C(=O)N[C@@H]4C(=O)N[C@H](C(C)C)C(=O)N5CCC[C@H]5C(=O)N(C)CC(=O)N(C)[C@@H](C(C)C)C(=O)O[C@@H]4C)c3nc-2c(C(=O)N[C@@H]2C(=O)N[C@H](C(C)C)C(=O)N3CCC[C@H]3C(=O)N(C)CC(=O)N(C)[C@@H](C(C)C)C(=O)O[C@@H]2C)c(N)c1=O` (I: T[dV]P[Sar][NMeV] / II: T[dV]P[Sar][NMeV]; ester I:1-I:C, II:1-II:C; linker I:N-II:N via Actinocin(9to1)): the Potency in test [1] is 239 nM (active) and 9.5 nM (active); in test [2], 6.7 nM (active) and 1.1 nM (active); in [3], 7.5 nM (active) and 0.7 nM (active); in [4], 0.0024 µM (active); in test [6], 23.9 nM (active) and 1 nM (active); in [10], 6 nM (active) and 0.9 nM (active). The Potency result in test [5] and in [7] was “inactive” in each case. The compound was called inactive in test [8].

The record behind these values is PubChem BioAssay (Tox21).
